# Assay results reported in ChEMBL document CHEMBL3988442, “University of Dundee, Small-Polar-MMV Screening Library” (2021).
# Molecular target: T1, Methionyl-tRNA synthetase, putative (Leishmania donovani (strain BPK282A1)) (UniProt E9BF75)
# T1 sequence (whole entry): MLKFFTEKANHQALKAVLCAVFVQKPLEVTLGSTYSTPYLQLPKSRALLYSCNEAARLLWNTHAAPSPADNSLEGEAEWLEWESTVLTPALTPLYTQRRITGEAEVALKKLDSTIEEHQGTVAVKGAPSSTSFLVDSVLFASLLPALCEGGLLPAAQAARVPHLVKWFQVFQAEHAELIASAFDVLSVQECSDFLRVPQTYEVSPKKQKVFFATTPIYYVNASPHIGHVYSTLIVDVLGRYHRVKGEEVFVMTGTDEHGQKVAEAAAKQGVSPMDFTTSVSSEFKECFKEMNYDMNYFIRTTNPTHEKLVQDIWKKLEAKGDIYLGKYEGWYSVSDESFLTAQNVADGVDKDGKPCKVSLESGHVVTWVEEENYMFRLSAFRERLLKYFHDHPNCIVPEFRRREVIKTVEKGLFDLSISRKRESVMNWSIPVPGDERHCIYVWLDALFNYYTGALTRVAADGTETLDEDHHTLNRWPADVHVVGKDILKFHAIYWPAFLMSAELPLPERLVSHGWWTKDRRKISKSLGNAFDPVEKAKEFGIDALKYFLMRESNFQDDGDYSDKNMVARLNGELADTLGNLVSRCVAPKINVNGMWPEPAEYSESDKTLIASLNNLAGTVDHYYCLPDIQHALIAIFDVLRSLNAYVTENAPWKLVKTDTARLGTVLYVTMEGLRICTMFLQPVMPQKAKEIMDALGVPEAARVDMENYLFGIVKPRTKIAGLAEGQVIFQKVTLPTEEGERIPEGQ
# Test: Leishmania donovani Methionine tRNA synthetase (LdMetRS):v7. Dose response assay
# Format: functional
# Design: conc 80 nM, time 150 minutes
smiles,measurement,setting,value
CC(C)c1nc2c(n1C)CCN(Cc1nc(-c3cccnc3)no1)C2,PXC50,"BOTTOM 2.671185226, HILLSLOPE 0.615272847, MAX_EFFECT 58.33333333, TOP 100.0",4.04
same,PXC50,MAX_EFFECT 45.45454545,< 4
same,PXC50,MAX_EFFECT 45.58058925,< 4
same,PXC50,MAX_EFFECT 47.65100671,< 4
same,PXC50,MAX_EFFECT 48.17658349,< 4
Cc1cnc(Nc2ccc(F)c(F)c2)nc1NCCO,PXC50,"BOTTOM 3.101896626, HILLSLOPE 0.807877595, MAX_EFFECT 79.29515419, TOP 94.15227944",5.03
same,PXC50,"BOTTOM 5.769615282, HILLSLOPE 1.014209397, MAX_EFFECT 83.3655706, TOP 87.41572948",5.22
same,PXC50,"BOTTOM -1.22519456, HILLSLOPE 0.709920628, MAX_EFFECT 85.74380165, TOP 105.2657083",5
COC(=O)CNc1nc(Nc2ccc(F)c(F)c2)nc2c1cnn2C,PXC50,"BOTTOM 3.451309233, HILLSLOPE 1.311155922, MAX_EFFECT 92.63657957, TOP 92.51088835",5.87
same,PXC50,"BOTTOM -7.309973035, HILLSLOPE 0.885022203, MAX_EFFECT 95.56840077, TOP 99.22229829",5.83
same,PXC50,"BOTTOM -8.727655422, HILLSLOPE 0.982384922, MAX_EFFECT 94.42060086, TOP 95.2064332",5.96
Cn1ncc2c(NCCCO)nc(Nc3ccc(F)c(F)c3)nc21,PXC50,"BOTTOM 3.669470718, HILLSLOPE 1.210805745, MAX_EFFECT 80.79625293, TOP 84.65096449",5.1
same,PXC50,"BOTTOM -1.663315364, HILLSLOPE 0.981462858, MAX_EFFECT 92.22222222, TOP 100.0",4.94
same,PXC50,"BOTTOM -4.044672009, HILLSLOPE 0.90681659, MAX_EFFECT 92.93598234, TOP 107.9137749",4.87
NCC1CCN(C2CCN(c3ccc(-c4ccco4)cc3)CC2)C1 (stereo unspecified),PXC50,"BOTTOM 4.43866672, HILLSLOPE 0.884621075, MAX_EFFECT 64.49275362, TOP 100.0",4.31
same,PXC50,"BOTTOM 4.60090898, HILLSLOPE 1.046241477, MAX_EFFECT 65.98639456, TOP 92.93543159",4.34
same,PXC50,"BOTTOM 4.64806131, HILLSLOPE 0.783599422, MAX_EFFECT 54.46584939, TOP 100.0",4.09
Cc1nn(C)c(C)c1CCn1cncc1-c1ccc2c(c1)CC(C)N2C (stereo unspecified),PXC50,"BOTTOM 5.604710013, HILLSLOPE 1.073782549, MAX_EFFECT 50.43327556, TOP 78.0664514",4.19
same,PXC50,MAX_EFFECT 34.22818792,< 4
same,PXC50,MAX_EFFECT 37.5,< 4
same,PXC50,MAX_EFFECT 42.63038549,< 4
same,PXC50,MAX_EFFECT 45.23364486,< 4
COc1ccccc1CN1CCC(c2nn(CCN)c3nccnc23)C1 (stereo unspecified),PXC50,"BOTTOM 6.910506635, HILLSLOPE 2.152998005, MAX_EFFECT 63.75838926, TOP 91.48778108",4.15
same,PXC50,"BOTTOM -1.343168311, HILLSLOPE 1.212343279, MAX_EFFECT 59.72222222, TOP 92.89137202",4.23
same,PXC50,"BOTTOM -1.505582699, HILLSLOPE 1.035538343, MAX_EFFECT 55.28596187, TOP 100.0",4.07
Cc1nc(CN(C)CC2CCCN2c2cccnn2)nc2ccccc12 (stereo unspecified),PXC50,"BOTTOM 6.94309251, HILLSLOPE 1.363298468, MAX_EFFECT 83.49834983, TOP 100.0",4.46
same,PXC50,"BOTTOM 8.751319867, HILLSLOPE 2.615595336, MAX_EFFECT 78.85304659, TOP 100.0",4.21
same,PXC50,"BOTTOM -1.910835363, HILLSLOPE 2.399208882, MAX_EFFECT 79.71014493, TOP 90.01694606",4.37
COCCCNc1nc(Nc2ccc(F)c(F)c2)nc2c1cnn2C,PXC50,"BOTTOM 8.707474288, HILLSLOPE 1.018785888, MAX_EFFECT 82.18527316, TOP 91.55126405",4.89
same,PXC50,"BOTTOM 8.755992534, HILLSLOPE 0.77848464, MAX_EFFECT 80.25751073, TOP 100.0",4.77
same,PXC50,"BOTTOM -0.585436575, HILLSLOPE 0.774777818, MAX_EFFECT 86.07350097, TOP 105.947702",4.83
Cn1ncc2c(N3CCOCC3)nc(Nc3ccc(F)c(F)c3)nc21,PXC50,"BOTTOM 9.319609168, HILLSLOPE 1.297043796, MAX_EFFECT 53.57833656, TOP 67.28849304",5.29
same,PXC50,MAX_EFFECT 10.12396694,< 4
same,PXC50,MAX_EFFECT 42.73127753,< 4
c1ccc(CNc2ncc(CN3CCCN4CCC[C@H]4C3)cn2)cc1,PXC50,"BOTTOM -0.610075864, HILLSLOPE 1.031656218, MAX_EFFECT 61.9047619, TOP 100.0",4.18
same,PXC50,"BOTTOM -1.183822823, HILLSLOPE 1.053099151, MAX_EFFECT 65.67425569, TOP 100.0",4.24
same,PXC50,MAX_EFFECT 60.86956522,< 4
CCN(CC)c1ccc2ccc(C(=O)N3CCCCO3)cn12,PXC50,"BOTTOM -0.620934572, HILLSLOPE 1.091774088, MAX_EFFECT 59.15492958, TOP 100.0",4.06
same,PXC50,"BOTTOM -3.857934484, HILLSLOPE 1.704145188, MAX_EFFECT 56.25, TOP 100.0",4.39
same,PXC50,MAX_EFFECT 43.85964912,< 4
same,PXC50,MAX_EFFECT 47.96296296,< 4
Cc1ccc(CSc2nc(N)cc(NCC(=O)N3CCNCC3)n2)cc1,PXC50,"BOTTOM -2.199449509, HILLSLOPE 1.075485519, MAX_EFFECT 68.11594203, TOP 100.0",4.29
same,PXC50,"BOTTOM -2.347869122, HILLSLOPE 1.011463002, MAX_EFFECT 66.66666667, TOP 100.0",4.27
same,PXC50,"BOTTOM -6.039839519, HILLSLOPE 1.064095709, MAX_EFFECT 59.36952715, TOP 57.65563111",4.81
Cc1cc(C)n(-c2nc(N3CCCC(O)C3)c3c4c(sc3n2)CCCC4)n1 (stereo unspecified),PXC50,MAX_EFFECT 1.492537313,< 4
same,PXC50,MAX_EFFECT 6.004140787,< 4
same,PXC50,MAX_EFFECT 6.832298137,< 4
same,PXC50,MAX_EFFECT 7.036247335,< 4
O=S(=O)(NCCSc1nccn1C1CC1)c1ccccc1,PXC50,MAX_EFFECT 2.721088435,< 4
same,PXC50,MAX_EFFECT 2.898550725,< 4
same,PXC50,MAX_EFFECT 8.23117338,< 4
